RE007 growth inh – less growth of the S. pombe RE007 Vpr strain. 360,000 compounds, 0.21% hits. S. pombe RE007 Vpr strain, BacTiter-Glo ATP luminescence, 24 h. Potency, µM (series often up to 92.2 µM), most hits filed as inhibitors. AID 651644; active = well fitted falling curve with a large enough effect; inconclusive = small, poorly fitted or top-dose-only effect; inactive = no such curve, though single readings can be large or run the other way; also: nearly all actives have a fitted effect of over 50% in size
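Fission yeast RE007 carrying one integrated HIV-1 vpr copy, seeded at OD 0.01 in PMG+AL medium with 23 nL pinned compound. Grown 24 h at 30 degrees; viability read by BacTiter-Glo luminescence after 5 min.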
Pf growth 48h – P. falciparum growth inhibition at 48 hours (one generation); Potency, µM (titrated, usually from 28.7 µM), actives largely listed as inhibitors; P. falciparum luciferase growth in erythrocytes, 48 h; 310,000 compounds, 5.9% hits; active = well fitted inhibition curve with a large enough effect; inconclusive = small, poorly fitted or top-dose-only effect, or another doubt; inactive = no such curve, though single readings can be large or run the other way
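Luciferase-expressing P. falciparum in infected erythrocytes (2% hematocrit, 0.1% parasitemia final) in RPMI 1640/0.5% Albumax were exposed to compound for 48 hours at 37 C, 5% CO2; growth read as luminescence.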
Pf growth 96h – inhibits malaria parasite growth, 96 h; P. falciparum luciferase reporter growth, 96 h; Potency, µM (titrated, usually from 28.7 µM), hits mostly inhibitors; 320,000 compounds, 6.9% hits; AID 504834; active = well fitted inhibition curve with a large enough effect; inconclusive = small, poorly fitted or top-dose-only effect, or another doubt; inactive = no such curve, though single readings can be large or run the other way
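Two-generation exposure (96 h) targets delayed-death phenotype. Reporter parasites carrying integrated firefly luciferase, in red cells at 2% hematocrit and 0.05% parasitemia final, kept at 37 C, 5% CO2; luminescence loss indicates inhibition.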
NS1 function inh – blocks influenza NS1 protein function | Potency, µM (doses to about 46.1 µM) | 270,000 compounds, 0.4% hits | AID 2326; also: actives are rising curves; nearly all actives have a fitted effect of over 50% in size
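In this qHTS, NS1 from influenza A is expressed in budding yeast, where it slows growth. Cells are switched from glucose to 2% galactose medium (pH 6.0, -URA), treated with compound, and growth recovery is read at OD600.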
SARS PLP yeast – blocks SARS-CoV papain-like protease in a yeast assay; S. cerevisiae expressing SARS-CoV PLpro, growth rescue; 330,000 compounds, 0.19% hits; Potency, µM (top dose mostly 32.9 µM), most hits filed as activators; also: nearly all actives have a fitted effect of over 55% in size
Numbers stand for hits; . = inactive; ? = inconclusive; / = no result given; ! = a repeat was not active. Hits are enriched below; roughly 9.5% of the tested compounds scored in any of these assays. Unless noted, calls follow the shape of the full dose curve.

SMILES	RE007 growth inh	Pf growth 48h	Pf growth 96h	NS1 function inh	SARS PLP yeast
COc1cccc(C(=O)OCC(=O)c2c[nH]c3ccccc23)c1O	.	.	.	.	.
Cc1sc2nc(SCC(=O)NCCO)n(C)c(=O)c2c1C	.	.	9.28µM	.	.
CCc1cccc(CC)c1N1C(=O)C2=C(SCCCS2)C1=O	.	/	/	/	/
CC(C)=CCN1CCN(Cc2cccn2-c2ccccn2)CC1CCO (stereo not drawn)	.	.	?	.	.
COc1ccc(CCN2C(=O)C(Oc3ccccc3C)C2c2ccc3c(c2)OCO3)cc1 (stereo not drawn)	.	?	0.928µM	.	.
Cc1cc(C(=O)NNC(=O)c2ccc(NC(=O)CC#N)cc2)c(C)o1	.	?	.	/	.
COc1ccc(C(=O)OCC(=O)NC(=O)NC2CCCC2)c(OC)c1	.	12µM	.	/	.
NC(N)=NCCN=C(N)N	/	/	/	.	/
Cn1cccc1Cc1nnc(SCC(=O)Nc2ccc3c(c2)OCCO3)n1CCc1ccccc1	.	/	12µM	.	.
Cc1cc(C)c2sc(NC(=O)C3CC3)nc2c1	.	.	.	.	.
C/C=C/C=C/C(=O)N1CC[C@]23c4ccccc4N[C@H]4N(C)c5cccc6c5[C@]42CCN([C@H]6C2OC2(C)C)[C@H]13 (stereo partly drawn)	.	12µM	.	.	.
CC(C)(C)c1ccc(C(=O)NC(=S)NCC2CCCO2)cc1 (stereo not drawn)	.	?	.	.	13µM
CN1CCC(N(C)C(=O)/C(C#N)=C\c2ccc(OC(F)F)cc2)CC1	.	/	/	/	/
CC(C)CSC1=NSC2=NC(=O)/C(=C\c3coc4ccccc4c3=O)C(=N)N12	.	.	.	/	.
CC(=O)c1cccc(-c2ccnc3c2CC(C(=O)Nc2cccc(NS(C)(=O)=O)c2)O3)c1 (stereo not drawn)	.	/	/	/	/
O=C(Nc1sc2c(c1C(=O)c1ccccc1)CCCC2)c1cccnc1	.	.	0.37µM	.	.
COc1ccccc1NC(=O)CSc1nnc(C)n1CCc1ccccc1	.	?	10µM	.	.
O=C(NCC1CCCO1)C(=O)N/N=C/c1ccc(O)c(Cl)c1 (stereo not drawn)	.	.	4.1µM	.	.
COC(=O)C1=C(c2ccc(-c3ccccc3)c(F)c2)C[C@@H]2CC[C@H]1N2C(=O)N1CCCC1	.	15µM	?	/	.
CC(C)(C)c1csc(NC(=O)c2cccs2)n1	?	.	?	.	.
COc1ccc(NC(=O)CSc2ncc(-c3ccc(F)cc3)n2Cc2ccco2)cc1	.	14.7µM	11.7µM	.	.
CSCC[C@H](NC(=O)OC(C)(C)C)c1nnc(SCc2ccc(F)cc2)o1	.	?	?	.	.
COc1ccc(CCNC(=O)CCCN2C(=O)C(c3ccccc3)Oc3cccnc32)cc1OC (stereo not drawn)	.	?	.	.	.
C=CCn1c(-c2cc(-c3ccc(C)cc3)nc3ccccc23)n[nH]c1=S	.	17µM	?	/	.
C=Cn1ccnc1P(=S)(c1nccn1C=C)c1nccn1C=C	.	?	?	.	.
SMILES	RE007 growth inh	Pf growth 48h	Pf growth 96h	NS1 function inh	SARS PLP yeast
COC(=O)C1=C(c2ccc(F)cc2F)C[C@@H]2CC[C@H]1N2C(=O)NCCO	.	.	.	/	.
O=C(NCC1CCCO1)/C(=C\c1ccc(Cl)cc1)NC(=O)c1ccccc1 (stereo not drawn)	.	.	0.828µM	.	.
CCCOC(=O)c1cccc(Nc2nc(-c3cccnc3)nc3ccccc23)c1	.	9.28µM	.	.	.
CC(C(=O)c1c[nH]c2ccccc12)N1CCN(C(=O)c2ccco2)CC1 (stereo not drawn)	.	1.85µM	2.08µM	.	.
Cc1ccc(COC(=O)c2cc(S(=O)(=O)N3CCOCC3)ccc2C)cc1	.	9.3µM	13µM	/	.
COc1ccc(CNC(=O)C(=O)NCC2CCCO2)cc1 (stereo not drawn)	.	.	.	.	.
COc1ccc2c(c1)C1(Nc3ccccc3-c3nc4ccccc4n31)C(=O)N2 (stereo not drawn)	.	0.41µM	/	.	.
C=C1c2cccc(O)c2C(=O)C2C(=O)[C@]3(O)C(=O)C(C(N)=O)C(=O)[C@@H](N(C)C)[C@@H]3[C@@H](O)[C@H]12 (stereo partly drawn)	.	/	/	/	.
O=C(CN1CCN(C(=O)c2ccco2)CC1)Nc1cc(C(F)(F)F)ccc1Cl	.	1.7µM	/	.	.
CCOc1ccc(C(=O)O[C@H]2[C@H](Cc3ccccc3)NS(=O)(=O)[C@H]3C[C@@H]4C=C[C@]23O4)cc1	.	2.08µM	4.65µM	/	.
O=C1CC(c2ccc(F)cc2)Cc2nc(N3CCc4ccccc43)ncc21 (stereo not drawn)	/	.	.	7.08µM	.
COC(=O)c1c(C)[nH]c(/C=N/Nc2ccccc2)c1C	.	5.2µM	?	.	.
NC(=O)C12CCCC(Br)(CCC1)C2	.	.	.	.	.
COc1ccc(NCc2c(O)ccc3ccccc23)cc1	/	/	/	.	/
O=C(NCc1ccc(F)cc1F)Nc1cnccc1C(F)(F)F	.	.	.	.	.
CC(C)C[C@H](NC(=O)OC(C)(C)C)c1nnc(SCc2cccc(F)c2)o1	.	?	10.4µM	.	.
Cc1cc(C)n(Cc2cccc(C(=O)N/N=C/c3cccnc3)c2)n1	.	.	.	.	.
CCCCCNC(=O)C(c1ccc(OC)cc1)n1c(=O)c(-c2cc3ccccc3[nH]2)nc2ccccc21 (stereo not drawn)	.	/	/	/	/
COC(=O)CSc1ccc2nnc(-c3ccc(OC)c(OC)c3)n2n1	.	.	.	.	.
CCN1CC2=C(OC(N)=C(C#N)C2c2ccccc2)/C(=C\c2ccccc2)C1 (stereo not drawn)	.	10µM	/	.	.
O=[N+]([O-])c1ccc2c(c1)C(N1CCOCC1)/C(=C/COc1ccc(Cl)cc1Cl)O2 (stereo not drawn)	.	12µM	?	.	.
COCCn1c(-c2ccc(OC)cc2)cnc1SCC(=O)Nc1cccc2ccccc12	.	?	1.65µM	.	.
CNC(=S)NNC(=O)c1ccccc1Br	.	.	9.28µM	.	.
Cc1onc(-c2c(Cl)cccc2Cl)c1C(=O)Nc1ccc2c(C(F)(F)F)cc(=O)oc2c1	.	?	2.3µM	.	.
CC(C)C(=O)NCCc1nc(-c2ccc(Cl)cc2)no1	.	/	/	/	/
SMILES	RE007 growth inh	Pf growth 48h	Pf growth 96h	NS1 function inh	SARS PLP yeast
Fc1cccc(Nc2nc(-c3ccncc3)nc3ccccc23)c1	.	9.28µM	4.15µM	?	.
COc1cccc2cc(C(=O)NC3CC4CCC3C4)oc12 (stereo not drawn)	.	?	.	.	.
CN(c1cccc(Cl)c1)S(=O)(=O)c1cccc(C(=O)Nc2nc3ccccc3[nH]2)c1	.	15µM	?	.	.
Cc1nc(N2CCN(S(=O)(=O)c3ccc(F)cc3)CC2)c2c(C)c(C)sc2n1	.	/	.	.	.
CCOC(=O)c1sc(NC(=O)CCN2C(=O)c3ccccc3C2=O)c(C(=O)OCC)c1C	.	.	13µM	.	.
Cc1ccc(Nc2nnc(SCC(=O)NCc3ccco3)s2)cc1	.	5.9µM	?	.	.
COc1ccc(CNC(=O)CS(=O)Cc2nc(-c3ccc(OC)c(OC)c3)oc2C)cc1 (stereo not drawn)	.	.	.	.	.
O=c1c2ccccc2c(C=NC2CCN(Cc3ccccc3)CC2)c(O)n1Cc1ccc2c(c1)OCO2	/	4.7µM	?	/	.

Bioassay records deposited in PubChem BioAssay by National Center for Advancing Translational Sciences (NCATS).
